This is an account of results in paper PMC4336329 (PLoS ONE, 2015).

Out of some 310,000 compounds screened, about 2,200 (0.71%) showed an effect of 50% or more. Effects have a minus sign here. This excerpt belongs to a sample that is enriched for strong results.

For this assay, the target named is human ether-à-go-go-related gene (hERG) potassium channel (human, UniProt Q12809). Briefly: primary screen, population patch clamp on CHO cells stably expressing hERG; higher = less effect of the substance.
human ether-à-go-go-related gene (hERG) potassium channel, sequence (Q12809 whole entry, looked up): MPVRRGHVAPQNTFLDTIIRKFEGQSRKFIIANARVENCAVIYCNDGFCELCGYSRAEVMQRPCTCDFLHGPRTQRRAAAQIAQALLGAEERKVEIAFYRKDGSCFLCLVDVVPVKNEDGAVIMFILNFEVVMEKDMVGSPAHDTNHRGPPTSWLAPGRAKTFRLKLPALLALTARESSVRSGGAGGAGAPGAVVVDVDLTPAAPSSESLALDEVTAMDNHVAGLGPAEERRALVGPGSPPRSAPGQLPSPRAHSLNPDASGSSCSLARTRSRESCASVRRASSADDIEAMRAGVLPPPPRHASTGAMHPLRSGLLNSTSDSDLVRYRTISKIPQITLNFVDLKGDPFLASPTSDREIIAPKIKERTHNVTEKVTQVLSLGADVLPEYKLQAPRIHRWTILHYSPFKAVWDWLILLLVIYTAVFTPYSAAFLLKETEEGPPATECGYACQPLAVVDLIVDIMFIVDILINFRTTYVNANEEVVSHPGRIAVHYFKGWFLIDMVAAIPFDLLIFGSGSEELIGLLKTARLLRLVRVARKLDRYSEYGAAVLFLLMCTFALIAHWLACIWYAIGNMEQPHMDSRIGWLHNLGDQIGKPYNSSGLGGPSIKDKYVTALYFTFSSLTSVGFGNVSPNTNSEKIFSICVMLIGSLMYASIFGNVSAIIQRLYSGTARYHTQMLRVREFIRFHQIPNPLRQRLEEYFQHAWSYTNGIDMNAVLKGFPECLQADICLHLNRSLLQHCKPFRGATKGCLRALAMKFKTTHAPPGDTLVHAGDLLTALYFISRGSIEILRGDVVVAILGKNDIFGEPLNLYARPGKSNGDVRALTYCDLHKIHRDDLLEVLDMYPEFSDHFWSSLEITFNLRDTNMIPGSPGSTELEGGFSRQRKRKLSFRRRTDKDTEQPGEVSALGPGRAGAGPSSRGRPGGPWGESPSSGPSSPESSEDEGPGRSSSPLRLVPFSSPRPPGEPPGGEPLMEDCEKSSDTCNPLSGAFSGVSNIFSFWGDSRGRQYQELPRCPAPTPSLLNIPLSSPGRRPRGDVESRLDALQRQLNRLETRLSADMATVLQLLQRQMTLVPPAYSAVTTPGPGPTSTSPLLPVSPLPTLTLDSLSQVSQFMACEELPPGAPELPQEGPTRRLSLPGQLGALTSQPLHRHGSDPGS
As for `CCN(CC)CCCNC(=O)c1nn(-c2ccc(OC)cc2OC)c(=O)c2ccccc12`, the “hERG current change (%, negative = inhibition) at 1uM” value came out at 8.97%.

`C#CCCOC(=O)N1C2=NC(C(=O)OC)=C(C(=O)OC)[C@@H]3N(C)c4ccc(OC)cc4[C@]23C[C@H]1C(=O)OC`: the “hERG current change (%, negative = inhibition) at 1uM” value amounted to -0.338%.

`CC1CCN(CCOc2ccccc2-c2ccccc2)CC1.O=C(O)C(=O)O`: the “hERG current change (%, negative = inhibition) at 1uM” value is -8.4%.

For the compound `Cc1ccc(S(=O)(=O)N(C)C)cc1NC(=O)COC(=O)C1CC1`, the “hERG current change (%, negative = inhibition) at 1uM” value is 17.3%.

As for `S=C(Nc1ccc(Cl)cc1Cl)Nc1ccccc1Oc1ccccc1`, the “hERG current change (%, negative = inhibition) at 1uM” value is 12.4%.

`CCNC(=O)N1CCN(CCCC(c2ccc(F)cc2)c2ccc(F)cc2)CC1.Cl`: the “hERG current change (%, negative = inhibition) at 1uM” value was -90.3%.

In the case of `COCCn1nnnc1C(c1ccc(OC)cc1OC)N1CCN(c2ccccc2)CC1` (centres unmarked), the “hERG current change (%, negative = inhibition) at 1uM” value is recorded as -54.1%.

For `O=C(CC(=O)N/N=C/c1ccccc1)NCc1ccccc1`, the “hERG current change (%, negative = inhibition) at 1uM” value is recorded as 8.85%.

As for `COc1ccc(-c2nnc3ccc(SCC(=O)N4CCCCC4)nn23)cc1OC`, the “hERG current change (%, negative = inhibition) at 1uM” value was 6.34%.

On to `Cc1ccc(-c2cc(C(=O)Nc3cccnc3)c3ccccc3n2)s1`, for which the “hERG current change (%, negative = inhibition) at 1uM” value is listed as 12.1%.

For the compound `CCOC(=O)COc1ccc(S(=O)(=O)NCc2ccncc2)cc1`, the “hERG current change (%, negative = inhibition) at 1uM” value amounted to 8.78%.

For the compound `OC1CCC(NC(=S)Nc2ccc(SC(F)F)cc2)CC1` (centres unmarked), the “hERG current change (%, negative = inhibition) at 1uM” value is 6.06%.

Turning to `Cc1ccc(NC(=O)NCCCCc2ccccc2)cc1`, the “hERG current change (%, negative = inhibition) at 1uM” value is 14.4%.

`CC[n+]1c(/C=C/N(C)c2ccccc2)oc2ccccc21.O=S(=O)([O-])CCO`: the “hERG current change (%, negative = inhibition) at 1uM” value was determined as 12%.

For `CN1CCN(c2ccc(S(=O)(=O)N3CCCCC3)cc2NC(=O)Cc2c(F)cccc2Cl)CC1`, the “hERG current change (%, negative = inhibition) at 1uM” value is -7.39%.

For the compound `CN(C)c1ccc(-c2noc(C3CCN(S(=O)(=O)c4cccc(C(=O)O)c4)CC3)n2)cc1`, the “hERG current change (%, negative = inhibition) at 1uM” value is 13.6%.

Turning to `Cl.O=C(COc1ccc(Br)cc1CNC1CCCC1)Nc1ccccc1`, the “hERG current change (%, negative = inhibition) at 1uM” value worked out at -28.2%.

For the compound `CCOc1ccc2nc(C)cc(Nc3ccc4c(c3)OCCO4)c2c1.Cl`, the “hERG current change (%, negative = inhibition) at 1uM” value came to -47%.

On to `CC(C)(C)c1ccc(-n2ncc3c2CCCC3NC(=O)c2csnn2)cc1` (centres unmarked), for which the “hERG current change (%, negative = inhibition) at 1uM” value is listed as 9.11%.

For `CCNC(=O)N(CCOC)CC1CCCN(C2Cc3ccccc3C2)C1` (centres unmarked), the “hERG current change (%, negative = inhibition) at 1uM” value was 11.7%.

Take `Cc1cccn2c(=O)c3cc(C#N)c(=N)n(CCCN4CCOCC4)c3nc12`: the “hERG current change (%, negative = inhibition) at 1uM” value is recorded as -78.1%.

For `Cc1ccc(S(=O)(=O)N(CC(=O)NCc2ccncc2)Cc2ccc(F)cc2)cc1`, the “hERG current change (%, negative = inhibition) at 1uM” value is recorded as -75%.

Turning to `N#Cc1nc(COc2ccc(Cl)cc2)oc1N1CCN(Cc2ccccc2)CC1`, the “hERG current change (%, negative = inhibition) at 1uM” value was found to be 10.2%.

For `COc1ccccc1CN1CCC(n2nccc2NC(=O)CCc2ccccc2)CC1`, the “hERG current change (%, negative = inhibition) at 1uM” value is given as 7.89%.

As to `O=S(=O)(c1ccc(Br)s1)N1CCN(c2ccnc3cc(Cl)ccc23)CC1`, the “hERG current change (%, negative = inhibition) at 1uM” value was 6.07%.

Turning to `O=C(COc1ccccc1)Nc1ccccc1C(=O)NCc1ccco1`, the “hERG current change (%, negative = inhibition) at 1uM” value is 6.35%.

On to `CC(C)CNS(=O)(=O)c1ccc(CCC(=O)N2CCN(c3ccccc3)CC2)cc1`, for which the “hERG current change (%, negative = inhibition) at 1uM” value is recorded as -61.5%.

Take `N#C/C(=C/c1ccc(-c2ccc(C(=O)O)c(Cl)c2)o1)C(=O)NCC1CCCO1` (centres unmarked): the “hERG current change (%, negative = inhibition) at 1uM” value came out at 10.3%.

Consider `Cc1ccccc1OCC(O)CN1CCN(CC(O)COc2ccccc2C)C(C)C1.O=C(O)C(=O)O` (centres unmarked), for which the “hERG current change (%, negative = inhibition) at 1uM” value is given as -29%.

As to `Cc1cc(C(C)(C)C)ccc1OCCOCCN1CCCC1`, the “hERG current change (%, negative = inhibition) at 1uM” value is recorded as -0.816%.

On to `Cc1ccc(/C=C(\NC(=O)c2ccccc2)C(=O)NCCN2CCOCC2)o1`, for which the “hERG current change (%, negative = inhibition) at 1uM” value is recorded as 1.36%.

Take `COCCSc1nnc(NC(=O)C2CC(=O)N(C3CCCC3)C2)s1` (centres unmarked): the “hERG current change (%, negative = inhibition) at 1uM” value is given as 16%.

As to `Cc1ccc(CC(=O)N2CCN(c3ccc([N+](=O)[O-])cc3)CC2)cc1`, the “hERG current change (%, negative = inhibition) at 1uM” value came out at -30.4%.

As to `COCCn1c(SCC(=O)N2CCOCC2)nc2ccccc2c1=O`, the “hERG current change (%, negative = inhibition) at 1uM” value was 5.32%.

For the compound `CS(=O)(=O)Nc1ccc(C(=O)NCc2ccco2)cc1`, the “hERG current change (%, negative = inhibition) at 1uM” value is 16.3%.

Regarding `COCCNC(=O)c1ccc(CSc2nc3ccccc3s2)cc1`, the “hERG current change (%, negative = inhibition) at 1uM” value is reported as 3.95%.

With `Cc1cc(N2CCN(C)CC2)n2cc(-c3ccc(F)cc3)nc2n1`, the “hERG current change (%, negative = inhibition) at 1uM” value is recorded as -89.8%.

In the case of `COc1ccccc1CC(=O)NCCCc1ccccc1`, the “hERG current change (%, negative = inhibition) at 1uM” value turned out to be 11.2%.

Turning to `COc1ccc2oc(=N)c(-c3nnc4n3CCCCC4)cc2c1`, the “hERG current change (%, negative = inhibition) at 1uM” value is reported as 1.02%.

Regarding `Cc1cccc(CSc2ccc3nnc(-c4ccccn4)n3n2)c1`, the “hERG current change (%, negative = inhibition) at 1uM” value is listed as -58.9%.

For `Cc1ccc(NC(=O)CSc2nnc(-c3ccoc3C)n2CCCN(C)C)cc1Cl`, the “hERG current change (%, negative = inhibition) at 1uM” value is listed as -70.2%.

On to `CC(C)Oc1ccc(Cc2n[nH]c(=S)n2Cc2ccccc2)cc1Cl`, for which the “hERG current change (%, negative = inhibition) at 1uM” value is 5.04%.

As for `COc1ccc(S(=O)(=O)Nc2ccccc2OC)cc1NC(=O)c1cc2ccccc2oc1=O`, the “hERG current change (%, negative = inhibition) at 1uM” value is recorded as -4.91%.

Take `CCOC(=O)N1CCN(c2c(NCCCN(C)c3ccccc3)c(=O)c2=O)CC1`: the “hERG current change (%, negative = inhibition) at 1uM” value was 9.53%.

Consider `COCCN1Cc2cccc(C(=O)NCc3ccccc3OC)c2C1=O`, for which the “hERG current change (%, negative = inhibition) at 1uM” value is reported as 3.2%.

With `CCOc1ccc(S(=O)(=O)NN=C2CCN(C(C)=O)CC2)cc1`, the “hERG current change (%, negative = inhibition) at 1uM” value is 2.55%.

For the compound `CCn1c(SCC(=O)Nc2cccc(C)n2)nnc1-c1ccco1`, the “hERG current change (%, negative = inhibition) at 1uM” value is listed as 0.773%.

With `Cn1c(=O)c2c(nc(SCCN3CCCCC3)n2Cc2ccccc2)n(C)c1=O`, the “hERG current change (%, negative = inhibition) at 1uM” value is recorded as -66%.

Take `O=C(COc1ccc(S(=O)(=O)N2CCOCC2)cc1)Nc1cccc([N+](=O)[O-])c1`: the “hERG current change (%, negative = inhibition) at 1uM” value is reported as 9.62%.

As to `Nc1nc(N2CCCCC2)nc(N2CCCCC2)n1`, the “hERG current change (%, negative = inhibition) at 1uM” value was -78.5%.

Take `CC1CC(=O)Nc2ccccc2N1C(=O)Nc1ccc(F)cc1` (centres unmarked): the “hERG current change (%, negative = inhibition) at 1uM” value is listed as 9.77%.

Take `Cc1ccc(C(=O)COC(=O)C2C3C=CC(C3)C2C(=O)OCC(=O)c2ccc(C)c(C)c2)cc1C` (centres unmarked): the “hERG current change (%, negative = inhibition) at 1uM” value is 11.2%.

As for `O=C(CC(C(=O)O)c1c[nH]c2ccccc12)c1ccccc1` (centres unmarked), the “hERG current change (%, negative = inhibition) at 1uM” value is on record as 9.56%.

`COc1cccc(CNC(=O)C2CCN(S(=O)(=O)c3ccc4c(c3)CCC(=O)N4)CC2)c1`: the “hERG current change (%, negative = inhibition) at 1uM” value was found to be 17.5%.

For the compound `O=C(COC(=O)COc1ccc(Br)cc1)NCCC1=CCCCC1`, the “hERG current change (%, negative = inhibition) at 1uM” value is recorded as 1.54%.

In the case of `COc1ccc(S(=O)(=O)Nc2ccc(Cc3ccncc3)cc2)cc1C`, the “hERG current change (%, negative = inhibition) at 1uM” value worked out at 0.33%.
